From PubChem BioAssay
HCV inh: blocks hepatitis C virus | 340,000 compounds, 3.4% hits | Potency, µM (highest dose often 41.8 µM), actives largely listed as inhibitors | Huh7.5.1 HCVcc-Cre infection, luciferase reporter, 44 h
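Whole-lifecycle infectious HCVcc-Cre system; cells 1,000/well, compound then virus (~0.5 moi) added 4 h after plating, 44 h culture. Luciferase read 15 sec following 15 min substrate incubation, room temp.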
Pf growth 96h: inhibits malaria parasite growth, 96 h; P. falciparum luciferase reporter growth, 96 h; Potency, µM (titrated, usually from 28.7 µM), hits mostly inhibitors; 320,000 compounds, 6.9% hits
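Erythrocytes infected with luciferase-expressing P. falciparum were dispensed at 2% hematocrit and 0.05% parasitemia (final), then incubated with compounds 96 hours at 37 C in 5% CO2. Luminescence after detection reagent addition reported growth.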
Pf growth 48h: inhibits P. falciparum growth in the first generation, 48 h | P. falciparum luciferase growth in erythrocytes, 48 h | Potency, µM (titrated, usually from 28.7 µM), hits mostly inhibitors | 310,000 compounds, 5.9% hits
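Here the parasites carry a stable luciferase gene and grow inside erythrocytes in Albumax-based RPMI medium with compound for one erythrocytic cycle. Activity is scored as loss of luminescent signal.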
CHX counter: counter-screen hit for Shiga toxin inhibitors, cycloheximide. max response, %. AID 2314. 300,000 compounds, 12% hits. cell reporter, cycloheximide protein synthesis inhibition counterscreen; in the data active = max response mostly above about 13%, no sharp cut-off; inactive = mostly below about 14%; note: read at 38.3 µM for the half of the compounds with a filed dose
Shiga inhibitor: blocks Shiga toxin action in Vero cells; Vero cells, Shiga toxin protein synthesis inhibition reporter; inhibition, % at 38.7 µM; 290,000 compounds, 9.2% hits; in the data active = inhibition mostly above about 28%, no sharp cut-off; inactive = mostly below about 43%
HCMV inh: inhibitors of human cytomegalovirus; 410,000 compounds, 4.5% hits; HFF cells, HCMV-luciferase reporter, 72 h; stronger effect = lower value; activity change, negative = inhibition, % at 57.5 µM; AID 1259415; in the data active = activity change below about -60%; inconclusive = no clear call, values can overlap the other calls; inactive = above about -39%
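Steps: HFFs plated, 16 h 37C; compounds added; HCMV-luciferase added to MOI 1 PFU/cell; 72 h 37C; OneGlo reagent, 5 min room temperature; luminescence read, normalized to controls.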
A number is an active result; – = inactive; ? = inconclusive; · = no result given; + = active, no number. Hits are enriched below; roughly 21% of the tested compounds scored in any of these assays. Unless noted, calls come from the whole dose curve; as a rule, active = well fitted inhibition curve with a large enough effect; inconclusive = small, poorly fitted or top-dose-only effect, or another doubt; inactive = no such curve, though single readings can be large or run the other way.

SMILES	HCV inh	Pf growth 96h	Pf growth 48h	CHX counter	Shiga inhibitor	HCMV inh
COc1ccccc1CCC(=O)Nc1ccc2c(c1)c(=O)n(C)n2Cc1cccc(C(F)(F)F)c1	·	·	·	·	·	–
CC(C)CN1CCN(Cc2ccc3ncccc3c2)CC1CCO (stereo not given)	–	?	–	–	–	–
Cc1nc(NC(=O)c2ccco2)sc1-c1csc(Nc2ccc(Cl)cc2Cl)n1	?	8.3µM	?	–	–	-77
Cc1ccc(-c2cn3nc(N4CCCC(C(=O)Nc5ccc(F)cc5)C4)sc3n2)cc1 (stereo not given)	·	·	·	·	·	–
Cc1nc(N2CCCC2)c2ccsc2n1	14µM	–	–	–	–	–
CCOc1ccc(CCNC(=O)CCNC(=O)c2ccccc2Cl)cc1OCC	–	?	12µM	–	–	–
COCCCNC(=O)Nc1ccc(Br)cc1Cl	–	?	–	37	49	–
NC(Cc1ccccc1)c1nc2ccccc2[nH]1 (stereo not given)	–	–	–	18	48	–
CSCc1nc2sc(C(=O)Nc3nc(C)cs3)c(C)c2c(=O)[nH]1	11µM	–	–	33	–	–
O=C(Nc1ccc(Cl)c(S(=O)(=O)N2CCOCC2)c1)c1ccccn1	–	–	–	–	–	–
Nc1ncc(-c2ccccc2)c(-c2ccc(O)cc2O)n1	?	–	·	–	–	-61
CCOC(=O)C1=C(CS(=O)(=O)c2cccc(C(F)(F)F)c2)NC(=O)NC1c1cccc(OC)c1 (stereo not given)	·	·	·	·	·	–
COc1ccc(OC)c(S(=O)(=O)NCCc2csc(-c3cccnc3)n2)c1	–	–	–	–	–	–
CC(=O)c1ccc(NC(=O)C2CCCN(c3ncnc4c3nc3n4CCCCC3)C2)cc1 (stereo not given)	–	6.6µM	?	–	–	?
S=C(Nc1ccc(Oc2ccc(NC(=S)NC3CCCCC3)cc2)cc1)NC1CCCCC1	?	–	?	–	–	?
COc1cc(/C=C(/C#N)c2nc(-c3cc4ccccc4oc3=O)cs2)ccc1O	·	·	·	·	·	–
Cc1ccc(-c2nc3cccnc3s2)cc1NS(=O)(=O)c1ccc2c(c1)OCCO2	?	–	?	39.9	19.1	–
Nc1nonc1-n1nnc(C(=O)N/N=C/c2ccncc2)c1-c1ccccc1	–	–	–	–	–	–
Cc1nc(N2CCN(c3ccccc3)CC2)[nH]c(=O)c1C	–	–	–	–	–	–
CCOc1ccc(C(=O)Nc2cccc(C)n2)cc1	–	–	–	24.5	–	–
CCNC(=O)C(=O)Nc1ccc([N+](=O)[O-])cc1	–	?	–	–	–	–
Cc1ccc(NC(=O)Cn2c(=O)n(Cc3ccccc3)c(=O)c3c2c2cc(C)ccc2n3C)cc1	·	·	·	·	·	–
Cc1nn(-c2ccccc2)c(Cl)c1/C=N/NC(=O)c1ccc(CNc2ccccc2)o1	?	?	?	25	44	?
CCc1nc2nc(C)c(NS(=O)(=O)c3ccc(Cl)cc3)c(=O)n2[nH]1	–	–	–	–	–	–
N#CC(Cc1cccc(CC(C#N)(c2ccccc2)c2ccccc2)c1)(c1ccccc1)c1ccccc1	–	0.83µM	1.2µM	–	–	–
SMILES	HCV inh	Pf growth 96h	Pf growth 48h	CHX counter	Shiga inhibitor	HCMV inh
C[C@H](CO)N1C[C@H](C)[C@@H](CN(C)CC2CC2)Oc2c(NC(=O)Cc3ccccc3)cccc2C1=O	3.2µM	·	·	·	·	?
CCCCN(CCCC)CC(O)Cn1cc(/C=C/C(=O)c2ccccc2)c2ccccc21 (stereo not given)	·	·	·	·	·	-106
Cc1cc(C)n(CCC(=O)N/N=C/c2ccc(O)cc2O)n1	?	?	?	–	–	–
C#CCOCCOCCOCCNc1nc(N2CCN(C(=O)[C@H]([C@@H](C)O)n3cc(CCCCN)nn3)CC2)nc(N2CCN(C(=O)[C@H](CCCCN)n3cc(CCCC)nn3)CC2)n1	–	–	?	·	·	–
Cc1ccc(-c2nc3scc(CCNS(=O)(=O)c4ccc(C)c(C)c4)n3n2)cc1	·	·	·	·	·	–
Oc1ccc(-c2cccc(-c3ccc(O)cc3)n2)cc1	–	–	–	38.9	67.2	–
COc1ccc(-c2nnc3c4ccccc4c(C)nn23)cc1S(=O)(=O)N1CCN(CCO)CC1	?	2.6µM	4.7µM	–	–	–
COc1cccc(OC)c1C1=NC(C)(C)CO1	–	–	–	–	–	–
CC(=O)N(C1=NCCCS1)c1ccc(Cl)cc1	–	–	–	–	–	–
CCn1nc([N+](=O)[O-])c(C(C#N)c2nc3cc(C(F)(F)F)ccc3s2)c(Cl)c1=O (stereo not given)	11.2µM	–	·	–	–	?
CCc1ccc(NC(=O)C(=O)NCCc2sc3nc(-c4ccc(OC)cc4)nn3c2C)cc1	·	·	·	·	·	-64.3
CCOc1cc(C2Nc3ccccc3NC3=C2C(=O)CC(C)(C)C3)ccc1OC(C)=O (stereo not given)	–	?	–	–	–	–
C#CCNC(=O)C1=C[C@H](c2ccc3c(c2)OCO3)[C@@H](CCCO)[C@H](OCC)O1	–	?	?	–	–	–
CCOC(=O)N1CCN(C(=O)CCSc2ccc(Cl)cc2)CC1	–	–	–	–	–	–
Fc1ccccc1-c1nc(N2CCCCC2)c2ccccc2n1	–	?	–	–	–	–
Cc1nc(-c2ccc(F)cc2)c(CC(=O)N2CCN(S(=O)(=O)c3cccc([N+](=O)[O-])c3)CC2)s1	?	12µM	9.3µM	·	·	–
CC(C)C(=O)Nc1c2c(nn1-c1ccc(F)cc1)CSC2	–	–	–	–	–	–
Cc1nc2c3ccccc3nc(SCC(=O)N3CC(C)CC(C)C3)n2n1 (stereo not given)	–	?	·	–	–	–
Cn1c(SCC(=O)c2ccccc2)nnc1-c1ccco1	–	14.7µM	–	41.4	62.6	–
COc1ccccc1-n1cc([C@@H]2C[C@H]3CN(c4ccccc4)C(=O)[C@]34CCCN24)cn1	5.6µM	–	–	–	–	-97
CCCN(Cc1nnc(-c2cccs2)o1)C(=O)c1cccc(S(=O)(=O)N2CCOCC2)c1	–	?	?	·	·	–
COc1ccc(C2=Nn3c(nnc3-c3ccccc3OC)SC2)cc1OC1CCOC1 (stereo not given)	·	·	·	·	·	-90
Cc1cccnc1NC(=O)Nc1ccc(F)cc1	–	–	·	–	69	–
CC(C)[C@H](NC(=O)OCc1ccccc1)C(=O)OCC(=O)N1C(C)CCCC1C (stereo not given in full)	–	·	·	·	·	–
CN(C)CCCN1C(=O)C(=O)/C(=C(/O)c2ccc3c(c2)OCCO3)C1c1ccco1 (stereo not given)	·	?	–	–	–	·
COc1cccc(C(=O)/C=C/Nc2ccc(S(=O)(=O)Nc3cnc4ccccc4n3)cc2)c1	–	–	–	69	98	–
O=C(O)CN1C(=O)/C(=C\c2ccccc2OCc2ccc(Cl)cc2Cl)SC1=S	–	?	–	16	38	–
COc1ccc(NC(=O)c2ccc(NC(=O)c3cccnc3)cc2)cc1	·	·	·	·	·	–
